The whole screen tested about 310,000 compounds, of which about 14,000 (4.5%) showed an effect of 50% or more. Effects have a minus sign here. Shown is part of a subset that was picked to be rich in strong results.
Target: human ether-à-go-go-related gene (hERG) potassium channel (human, UniProt Q12809)
Assay: primary screen, population patch clamp on CHO cells stably expressing hERG; higher = less effect of the substance
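Note: peak tail current of the secondary pulse compared with the same well before compound.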

Chain of human ether-à-go-go-related gene (hERG) potassium channel (Q12809 whole entry, looked up): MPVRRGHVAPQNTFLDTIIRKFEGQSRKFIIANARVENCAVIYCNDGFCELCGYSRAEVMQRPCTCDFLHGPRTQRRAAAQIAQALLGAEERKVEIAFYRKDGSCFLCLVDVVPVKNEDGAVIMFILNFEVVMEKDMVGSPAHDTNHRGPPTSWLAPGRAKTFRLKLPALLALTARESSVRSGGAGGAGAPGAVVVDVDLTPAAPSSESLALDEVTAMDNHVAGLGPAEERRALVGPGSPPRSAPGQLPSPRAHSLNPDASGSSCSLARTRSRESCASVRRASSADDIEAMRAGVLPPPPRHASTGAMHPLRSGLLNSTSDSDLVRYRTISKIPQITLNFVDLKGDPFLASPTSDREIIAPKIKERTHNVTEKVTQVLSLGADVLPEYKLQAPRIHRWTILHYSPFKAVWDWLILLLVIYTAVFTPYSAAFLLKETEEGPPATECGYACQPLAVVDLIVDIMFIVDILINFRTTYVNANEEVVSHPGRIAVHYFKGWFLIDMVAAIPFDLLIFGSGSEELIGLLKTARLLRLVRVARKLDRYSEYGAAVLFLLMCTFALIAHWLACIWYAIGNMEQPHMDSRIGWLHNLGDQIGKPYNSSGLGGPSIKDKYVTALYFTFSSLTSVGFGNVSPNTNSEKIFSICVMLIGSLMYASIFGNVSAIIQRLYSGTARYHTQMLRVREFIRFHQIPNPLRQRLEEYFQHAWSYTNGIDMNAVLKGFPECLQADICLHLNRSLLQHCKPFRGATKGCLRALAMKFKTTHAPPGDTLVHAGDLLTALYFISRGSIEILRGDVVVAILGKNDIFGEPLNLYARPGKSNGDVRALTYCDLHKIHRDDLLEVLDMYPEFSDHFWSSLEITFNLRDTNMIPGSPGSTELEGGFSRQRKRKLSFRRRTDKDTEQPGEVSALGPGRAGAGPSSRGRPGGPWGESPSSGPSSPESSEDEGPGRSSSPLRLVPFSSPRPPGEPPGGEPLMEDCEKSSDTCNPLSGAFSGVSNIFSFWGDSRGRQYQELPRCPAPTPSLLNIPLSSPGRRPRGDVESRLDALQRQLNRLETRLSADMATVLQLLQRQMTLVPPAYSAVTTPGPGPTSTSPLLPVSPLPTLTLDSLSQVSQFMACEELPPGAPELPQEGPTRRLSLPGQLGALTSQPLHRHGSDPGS

Compared with `O=C(CN1CCN(CC(=O)Nc2ccccc2C(F)(F)F)CC1)Nc1ccccc1F`, `O=C(CN1CCN(C(=O)c2c(F)cccc2F)CC1)Nc1ccccc1C(F)(F)F` is higher in “hERG current change (%, negative = inhibition) at 10uM” value: -30.2% for the first, -20.9% for the second.

Compared with `Cc1cccc(NC(=O)Cn2cnc3c(cnn3-c3ccc(F)cc3)c2=O)c1C`, `Cc1cccc(NC(=O)CN2CCN(C(=O)c3cncn3-c3ccc(F)cc3)CC2)c1C` is lower in “hERG current change (%, negative = inhibition) at 10uM” value: 2.99% for the first, -60.9% for the second.

Going from `Cc1cccc(NC(=S)N2CCN(Cc3ccccc3)CC2)c1C` to `Cc1cccc(NC(=O)CN2CCN(C(=O)c3cnn(Cc4ccccc4)c3)CC2)c1C`, the “hERG current change (%, negative = inhibition) at 10uM” value falls from -13.2% to -87.2%.

Compared with `Cc1cccc(NC(=O)CN2CCN(C(=O)c3oc4c(Cl)cccc4c3C)CC2)c1C`, `O=C(CN1CCN(C(=O)c2cncn2-c2ccccc2)CC1)Nc1ccccc1Cl` is lower in “hERG current change (%, negative = inhibition) at 10uM” value: -43.6% for the first, -77.3% for the second.

Compared with `O=C(CN1CCCCCC1)Nc1ccccc1Cl`, `O=C(CN1CCCCC1)Nc1ccccc1Cl` is higher in “hERG current change (%, negative = inhibition) at 10uM” value: 6.75% for the first, 21.1% for the second.

Going from `O=C(CN1CCN(C(=O)c2cncn2-c2ccc(F)cc2)CC1)Nc1ccccc1C(F)(F)F` to `Cc1ccc(-n2c(N)cc(=O)nc2SCC(=O)N2CCN(c3ccccc3)CC2)cc1`, the “hERG current change (%, negative = inhibition) at 10uM” value rises from -70% to -0.877%.

Going from `COc1cc(OC)cc(C(=O)OCC(=O)Nc2ccc(F)cc2F)c1` to `COc1cc(OC)cc(-c2nnc(SCc3c(F)cccc3Cl)o2)c1`, the “hERG current change (%, negative = inhibition) at 10uM” value falls from 4.34% to 0.324%.

Compared with `CCC(C)(C)NC(=O)c1ccc2c(c1)S(=O)(=O)c1ccccc1C2=O`, `Cc1ccc(SCC(=O)Nc2cccc(C(=O)NC(C)(C)C)c2)cc1` is higher in “hERG current change (%, negative = inhibition) at 10uM” value: -16.8% for the first, 4.17% for the second.

First: CNS(=O)(=O)c1cccc(C(=O)OCC(=O)NCCCc2ccccc2)c1
Second: COc1cccc(-c2ccc(SCC(=O)NCCc3ccccc3)nn2)c1
The “hERG current change (%, negative = inhibition) at 10uM” value of the first is higher: -5.42% for the first, -41.7% for the second.

Compared with `COc1ccccc1CC(=O)N1CCCc2ccccc21`, `O=C(c1ccc(C(=O)N2CCCc3ccccc32)nc1)N1CCCc2ccccc21` is lower in “hERG current change (%, negative = inhibition) at 10uM” value: 0.493% for the first, -9.08% for the second.

Going from `COc1cc([N+](=O)[O-])ccc1NC(=O)Nc1nc2c(s1)CCCC2` to `COc1ccc(C(=O)C[n+]2cc(Br)cc3ccccc32)cc1[N+](=O)[O-].[Br-]`, the “hERG current change (%, negative = inhibition) at 10uM” value falls from 11.7% to -66.3%.

First: O=C(Nc1ccccc1C(=O)O)c1ccc(NC(=O)c2ccc(Br)o2)cc1
Second: O=C(C[n+]1cccc2ccccc21)c1ccc(NC(=O)c2ccccc2)cc1.[Br-]
The “hERG current change (%, negative = inhibition) at 10uM” value of the first is higher: 11.7% for the first, 8.45% for the second.

Compared with `COc1cc(C(CC(=O)Nc2ccccn2)N2Cc3ccccc3C2=O)cc(OC)c1OC` (stereo not drawn), `COc1cc(C(CC(=O)Nc2ccc(Cl)cn2)N2Cc3ccccc3C2=O)cc(OC)c1OC` (stereo not drawn) is lower in “hERG current change (%, negative = inhibition) at 10uM” value: -11.5% for the first, -68.1% for the second.

First: COc1cc(C(CC(=O)Nc2ccc(C)cn2)N2Cc3ccccc3C2=O)cc(OC)c1OC (stereo not drawn)
Second: COc1ccc(C2=NS(=O)(=O)N(C)C(C(=O)N(C)Cc3ccccc3)=C2)cc1OC
The “hERG current change (%, negative = inhibition) at 10uM” value of the first is higher: -1.38% for the first, -6.75% for the second.

Compared with `Cc1ccc(Nc2cc(C)nc(N3CCOCC3)n2)cc1`, `O=C(Nc1cc(Cl)ccc1N1CCOCC1)c1cccnc1Cl` is lower in “hERG current change (%, negative = inhibition) at 10uM” value: 6.18% for the first, 1.8% for the second.

First: O=S(=O)(NC1CCCCC1)c1cccc(-c2nnc(-c3ccccc3)o2)c1
Second: CCC(C)N1C(=O)c2ccccc2C1C(=O)NC1CCCCCC1 (stereo not drawn)
The “hERG current change (%, negative = inhibition) at 10uM” value of the first is lower: -36.4% for the first, 4.45% for the second.

First: Cc1ccc(N=C2S/C(=C/c3cccc(OCC(=O)O)c3)C(=O)N2C)cc1C
Second: COc1ccc(C(=O)C[n+]2cccc(C)c2C)cc1[N+](=O)[O-].[Br-]
The “hERG current change (%, negative = inhibition) at 10uM” value of the first is higher: 20.5% for the first, -13.2% for the second.

Compared with `CCNC(=O)CSc1nnc(-c2ccc(OC)cc2)n1CC(C)C`, `CCNC(=O)CSc1nc2cc([N+](=O)[O-])ccc2n1-c1cccc(C(F)(F)F)c1` is lower in “hERG current change (%, negative = inhibition) at 10uM” value: -3.51% for the first, -35.8% for the second.

First: CC1CCCN(C(=O)Cn2c3ccccc3c3nc4n(c(=O)c32)CCS4)C1 (stereo not drawn)
Second: Cc1ccccc1CN1C[C@@H]2C[C@@H](c3ccc4nsnc4c3)N3CCC[C@@]23C1=O
The “hERG current change (%, negative = inhibition) at 10uM” value of the first is higher: -3.59% for the first, -18.1% for the second.

First: O=C1N(Cc2cccnc2)C[C@@H]2C[C@@H](c3ccccc3C#Cc3ccccc3)N3CCC[C@@]123
Second: O=C1N(Cc2cccnc2)C[C@@H]2C[C@@H](c3ccc(-c4ccccc4)cc3)N3CCC[C@@]123
The “hERG current change (%, negative = inhibition) at 10uM” value of the first is higher: -69.5% for the first, -71.3% for the second.

First: COc1ccccc1CN1C[C@@H]2C[C@@H](c3ccc(C)cc3)N3CCC[C@@]23C1=O
Second: COc1ccccc1CN1C[C@@H]2C[C@@H](c3ccc(Cl)cc3)N3CCC[C@@]23C1=O
The “hERG current change (%, negative = inhibition) at 10uM” value of the first is higher: -43.6% for the first, -44.1% for the second.

First: CCc1ccc([C@@H]2C[C@H]3CN(Cc4ccccc4OC)C(=O)[C@]34CCCN24)cc1
Second: COC(=O)c1ccc([C@@H]2C[C@H]3CN(Cc4cccnc4)C(=O)[C@]34CCCN24)cc1
The “hERG current change (%, negative = inhibition) at 10uM” value of the first is lower: -70.7% for the first, -1.19% for the second.

Going from `O=C1N(Cc2cccnc2)C[C@@H]2C[C@@H](c3ccc(C(F)(F)F)cc3)N3CCC[C@@]123` to `O=C1N(Cc2cccnc2)C[C@@H]2C[C@@H](c3cccc(C(F)(F)F)c3)N3CCC[C@@]123`, the “hERG current change (%, negative = inhibition) at 10uM” value rises from -53.9% to -10.3%.

First: O=C1N(Cc2cccnc2)C[C@@H]2C[C@@H](c3ccccc3C(F)(F)F)N3CCC[C@@]123
Second: Cc1ccccc1-c1cccc([C@@H]2C[C@H]3CN(Cc4cccnc4)C(=O)[C@]34CCCN24)c1
The “hERG current change (%, negative = inhibition) at 10uM” value of the first is higher: -11.2% for the first, -59% for the second.

Going from `Cc1ccc(NC(=S)N2CCn3cccc3C2c2cccnc2)cc1` (stereo not drawn) to `Cc1ccccc1S(=O)(=O)NCc1cccnc1`, the “hERG current change (%, negative = inhibition) at 10uM” value rises from -37.3% to 5.17%.

Compared with `CCOc1ccccc1-c1nc(-c2ccncc2)no1`, `COc1ccc(CCNC(=O)c2cnccn2)cc1` is higher in “hERG current change (%, negative = inhibition) at 10uM” value: -15.8% for the first, 10.8% for the second.

Going from `CCCN(C(=O)C(C)Oc1cccc(Cl)c1)c1c(N)n(Cc2ccccc2)c(=O)[nH]c1=O` (stereo not drawn) to `COc1ccc(C2=NS(=O)(=O)N(C)C(C(=O)N(C)Cc3ccccc3)=C2)cc1`, the “hERG current change (%, negative = inhibition) at 10uM” value falls from 1.41% to -69.9%.

Going from `COC(=O)c1cc2occc2n1Cc1ccc(Cl)cc1` to `O=C(C[n+]1cc(Br)cc2ccccc21)c1ccc(Cl)cc1.[Br-]`, the “hERG current change (%, negative = inhibition) at 10uM” value falls from 9.68% to -49.8%.

Going from `Nc1nonc1-n1nnc(C(=O)N/N=C/c2ccc(OCc3ccccc3)cc2)c1CN1CCCCC1` to `C=CCn1c(SCC(=O)Nc2cccnc2Cl)nnc1-c1ccccc1F`, the “hERG current change (%, negative = inhibition) at 10uM” value falls from 7.17% to -15.5%.

First: CN(C)S(=O)(=O)Nc1cc(Cl)cc(Cl)c1
Second: Cc1ccc(S(=O)(=O)N(C)C)cc1[N+](=O)[O-]
The “hERG current change (%, negative = inhibition) at 10uM” value of the first is higher: -0.782% for the first, -4.14% for the second.

Compared with `COc1ccc(C(O)(CCN2CCCCC2)C2CCCCC2)cc1.Cl` (stereo not drawn), `O=S(=O)(c1ccc(N2CCCCCC2)nc1)N1CCCC1` is higher in “hERG current change (%, negative = inhibition) at 10uM” value: -27.4% for the first, 17.2% for the second.

Compared with `CC(C)C1N(C(=O)CN2CCCC2)CCN1S(=O)(=O)c1ccccc1` (stereo not drawn), `N#CCc1c(C#N)c(N)nc(N2CCN(S(=O)(=O)c3ccccc3)CC2)c1C#N` is lower in “hERG current change (%, negative = inhibition) at 10uM” value: 11% for the first, -0.357% for the second.

Compared with `Cc1cc(C(=O)NNc2cc(Cl)ccc2Cl)no1`, `Cc1cc(C(=O)N/N=C/c2c[nH]c3ccccc23)cs1` is lower in “hERG current change (%, negative = inhibition) at 10uM” value: 6.55% for the first, -8.33% for the second.

Going from `CC(Sc1nc2cc([N+](=O)[O-])ccc2n1-c1cccc(C(F)(F)F)c1)C(=O)NC(N)=O` (stereo not drawn) to `NC(=O)NC(=O)CSc1nc2cc([N+](=O)[O-])ccc2n1-c1cccc(C(F)(F)F)c1`, the “hERG current change (%, negative = inhibition) at 10uM” value falls from 13.6% to -57.7%.

First: NC(=O)CSc1nc2cc([N+](=O)[O-])ccc2n1-c1cccc(C(F)(F)F)c1
Second: C=CCNC(=O)NC(=O)CSc1nc2cc([N+](=O)[O-])ccc2n1-c1cccc(C(F)(F)F)c1
The “hERG current change (%, negative = inhibition) at 10uM” value of the first is lower: -69.9% for the first, 20.8% for the second.

Going from `NC(=O)CSc1nnc(-c2ccccc2Br)n1-c1cccc(C(F)(F)F)c1` to `O=C(CSc1nnc(CNC(=O)c2ccco2)o1)Nc1ccccc1`, the “hERG current change (%, negative = inhibition) at 10uM” value rises from -11.9% to 17.2%.

Compared with `O=C(C[n+]1cc(Br)cc2ccccc21)c1ccc(Br)cc1.[Br-]`, `O=C(C[n+]1cc(Br)cc2ccccc21)c1ccc(F)cc1.[Br-]` is higher in “hERG current change (%, negative = inhibition) at 10uM” value: -83.3% for the first, -41.6% for the second.

First: O=C(C[n+]1cc2ccccc2c2ccccc21)c1ccccc1.[Br-]
Second: O=C(C[n+]1cc(Br)cc2ccccc21)c1ccccc1.[Br-]
The “hERG current change (%, negative = inhibition) at 10uM” value of the first is lower: -73.8% for the first, -21.7% for the second.

Compared with `Cc1ccc2c(ccc[n+]2CC(=O)c2ccccc2)c1.[Br-]`, `CN(C)C(CNC(=O)CCc1c[nH]c2ccccc12)c1ccccc1` (stereo not drawn) is higher in “hERG current change (%, negative = inhibition) at 10uM” value: -13.1% for the first, -5.7% for the second.

Going from `COc1cc(C=O)ccc1OCCSc1ccc(C)cc1` to `COc1ccc(C2=NS(=O)(=O)N(C)C(C(=O)NCc3ccco3)=C2)cc1OC`, the “hERG current change (%, negative = inhibition) at 10uM” value falls from -3.13% to -48.9%.

Compared with `CCOC(=O)C1=CC[C@H]2c3c(c4ccccc4n3C)C(=O)C1N2S(=O)(=O)c1ccc(C)cc1`, `COc1ccc(CNC(=O)C2=CC(c3ccc(C)cc3)=NS(=O)(=O)N2C)cc1` is lower in “hERG current change (%, negative = inhibition) at 10uM” value: -4.05% for the first, -9.69% for the second.

Compared with `COc1ccc(CNC(=O)C2=CC(c3ccc(OC)cc3)=NS(=O)(=O)N2C)cc1`, `COc1ccc(C2=NS(=O)(=O)N(C)C(C(=O)NCc3ccccn3)=C2)cc1` is higher in “hERG current change (%, negative = inhibition) at 10uM” value: -54.5% for the first, -33.9% for the second.

First: Cc1ccc(C2=NS(=O)(=O)N(C)C(C(=O)NCc3cccs3)=C2)cc1
Second: Cc1ccc(C2=NS(=O)(=O)N(C)C(C(=O)NCc3ccco3)=C2)cc1
The “hERG current change (%, negative = inhibition) at 10uM” value of the first is higher: -8.57% for the first, -58.4% for the second.

Going from `COc1ccc(C2=NS(=O)(=O)N(C)C(C(=O)NCc3cccs3)=C2)cc1OC` to `COc1ccc(OC)c(C2=NS(=O)(=O)N(C)C(C(=O)NCc3cccs3)=C2)c1`, the “hERG current change (%, negative = inhibition) at 10uM” value rises from -53.9% to -28%.

Going from `COc1ccc(C2=NS(=O)(=O)N(C)C(C(=O)NC(C)c3ccccc3)=C2)cc1` (stereo not drawn) to `CN1C(C(=O)NCc2ccco2)=CC(c2ccc(F)cc2)=NS1(=O)=O`, the “hERG current change (%, negative = inhibition) at 10uM” value falls from -23.8% to -34.2%.
